Source: PubChem BioAssay AID1159580 (chemical genetic matrix, 2015)
In all, about 5,500 compounds went through this assay and about 2,000 (36%) were called active. About 18% were inconclusive and are not listed. Cut-off read from the data, not from the text of the source: active = normalized growth mostly below about 0.91 (no sharp cut-off); inconclusive = no clear call, values can overlap the other calls; inactive = mostly above about 0.92. Some of the results follow.

Test: chemical genetic growth profiling, strain panel (AID 1159580);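 note: tested at 20 µM; growth read once vehicle control cultures reached saturation at 30 °C; 1 = growth at the plate median or of vehicle wells; lower values mean less growth of the strain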
Details: S. cerevisiae deletion strains, growth OD
[1] = locus YAL040C, strain CLN3, hits give low values
[2] = locus YCL061C, strain MRC1 (second series), hits give low values
[3] = locus YDR363W, strain ESC2, hits give low values
[4] = locus YER002W, strain NOP16, hits give low values
[5] = locus YMR307W, strain GAS1, hits give low values
[6] = locus YNL153C, strain GIM3, hits give low values
[7] = locus YNL175C, strain NOP13, hits give low values
[8] = locus YNL224C, strain SQS1, hits give low values
[9] = locus YOR083W, strain WHI5 (second series), hits give low values

Measured: normalized growth

C[C@]12CCC(=O)C=C1CC[C@@H]1[C@@H]2[C@@H](O)C[C@@]2(C)[C@H]1CC[C@]2(O)C(=O)CO
inactive: locus YAL013W, strain DEP1, hits give low values 1 | [1] 0.989 | [2] 1 | locus YDR150W, strain NUM1, hits give low values 0.993 | [3] 1.02 | [4] 0.986 | [5] 1.01 | [6] 1.01 | [7] 0.99 | [8] 0.995 | locus YNL322C, strain KRE1, hits give low values 1 | [9] 1.01

C#C[C@]1(O)CC[C@H]2[C@@H]3CCC4=Cc5oncc5CC4(C)[C@H]3CCC21C (stereo partly drawn)
inactive: [1] 0.943 | [2] 1 | [3] 1.02 | [4] 0.949 | locus YGR078C, strain PAC10, hits give low values 0.948 | locus YGR229C, strain SMI1, hits give low values 1.02 | locus YJR075W, strain HOC1, hits give low values 1 | locus YMR263W, strain SAP30, hits give low values 1 | [5] 0.988 | [6] 0.917 | [7] 0.917 | locus YNL197C, strain WHI3, hits give low values 0.921 | [8] 0.934 | [9] 0.99 | locus YPL055C, strain LGE1, hits give low values 1.02 | locus YPL241C, strain CIN2, hits give low values 1
